From PubChem BioAssay (NCATS)
Records with an inconclusive call do not appear. A call without a number means that no potency is given here. Active and inactive are the calls of the source. Unless noted, calls come from the whole dose curve; as a rule, active = well fitted curve in the direction sought with a large enough effect; inconclusive = small, poorly fitted or top-dose-only effect, or another doubt; inactive = no such curve, though single readings can be large; an effect the other way counts as inactive or inconclusive.

Experiments:
[1] = molecular target: Calcium and integrin-binding protein 1 (Homo sapiens) (UniProt Q99828); test: Primary qHTS for Identification of Calcium Integrin Binding Protein 1 (CIB1) Competitor (AID 1508620);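 note: GST tagged CIB1 binding a fluorescein labelled alphaIIb integrin peptide tracer; top concentration of the series differs between compounds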
Calcium and integrin-binding protein 1 (Homo sapiens), sequence (Q99828 whole entry, looked up): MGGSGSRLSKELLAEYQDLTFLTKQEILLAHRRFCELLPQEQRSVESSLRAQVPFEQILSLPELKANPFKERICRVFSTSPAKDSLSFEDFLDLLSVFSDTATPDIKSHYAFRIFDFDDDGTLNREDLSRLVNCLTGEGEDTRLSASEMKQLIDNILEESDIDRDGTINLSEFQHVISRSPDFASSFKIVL
Summary of the method: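 Fluorescence polarization competition: CIB1-GST (1 uM final) preincubated with compound 15 min at room temperature, then FITC-labeled alphaIIb peptide (100 nM final) added for another 15 min. Polarization read at Ex 480/Em 540.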

[2] = Primary qHTS for small molecule stabilizers of the endoplasmic reticulum resident proteome: Secreted ER Calcium Modulated Protein (SERCaMP) assay (AID 1508630)
Summary of the method: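 GLuc-SERCaMP-expressing SH-SY5Y cells, pretreated 16 h with compound, are challenged with thapsigargin to empty ER calcium stores; after 4 h, coelenterazine is added directly to the medium and luminescence is imaged.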

[3] = molecular target: Cytochrome P450 2D6 (Homo sapiens) (UniProt P10635); test: Cytochrome P450 family 2 subfamily D member 6 (CYP2D6) small molecule antagonists: luciferase biochemical (cell-free) qHTS assay (AID 1645840; active = well fitted curve in the direction sought with a large enough effect in the repeat runs; an effect the other way counts as inactive or inconclusive; note: potency is the fitted concentration of half-maximal effect; nearly all actives have a fitted effect of over 55% in size)
Cytochrome P450 2D6 (Homo sapiens), sequence (P10635 whole entry, looked up): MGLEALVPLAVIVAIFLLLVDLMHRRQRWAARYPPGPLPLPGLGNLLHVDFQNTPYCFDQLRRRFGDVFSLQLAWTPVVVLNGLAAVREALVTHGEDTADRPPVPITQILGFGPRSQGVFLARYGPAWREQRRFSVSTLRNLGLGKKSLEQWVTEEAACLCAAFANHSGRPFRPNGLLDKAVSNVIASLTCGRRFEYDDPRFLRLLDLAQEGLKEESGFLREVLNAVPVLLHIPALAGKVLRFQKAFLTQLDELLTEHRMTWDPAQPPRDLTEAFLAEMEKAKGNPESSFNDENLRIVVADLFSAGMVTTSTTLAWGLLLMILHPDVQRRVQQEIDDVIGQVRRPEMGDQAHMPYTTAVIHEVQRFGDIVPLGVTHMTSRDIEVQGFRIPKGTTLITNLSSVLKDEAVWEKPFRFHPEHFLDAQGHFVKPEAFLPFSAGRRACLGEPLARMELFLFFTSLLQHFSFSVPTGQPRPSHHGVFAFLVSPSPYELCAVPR
Summary of the method: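 P450-Glo luminescent screen: recombinant CYP2D6 enzyme–proluciferin substrate mix preincubated with compound 10 min at room temperature, then NADPH regeneration added for 1 h at room temperature. Detection reagent added for 20 min; luciferin light read as relative luminescence units.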

[4] = molecular target: Cytochrome P450 2C9 (Homo sapiens) (UniProt P11712); test: Cytochrome P450 family 2 subfamily C member 9 (CYP2C9) small molecule antagonists: luciferase biochemical (cell-free) qHTS assay (AID 1645842; active = well fitted curve in the direction sought with a large enough effect in the repeat runs; an effect the other way counts as inactive or inconclusive; note: potency is the fitted concentration of half-maximal effect; nearly all actives have a fitted effect of over 55% in size)
Cytochrome P450 2C9 (Homo sapiens), sequence (P11712 whole entry, looked up): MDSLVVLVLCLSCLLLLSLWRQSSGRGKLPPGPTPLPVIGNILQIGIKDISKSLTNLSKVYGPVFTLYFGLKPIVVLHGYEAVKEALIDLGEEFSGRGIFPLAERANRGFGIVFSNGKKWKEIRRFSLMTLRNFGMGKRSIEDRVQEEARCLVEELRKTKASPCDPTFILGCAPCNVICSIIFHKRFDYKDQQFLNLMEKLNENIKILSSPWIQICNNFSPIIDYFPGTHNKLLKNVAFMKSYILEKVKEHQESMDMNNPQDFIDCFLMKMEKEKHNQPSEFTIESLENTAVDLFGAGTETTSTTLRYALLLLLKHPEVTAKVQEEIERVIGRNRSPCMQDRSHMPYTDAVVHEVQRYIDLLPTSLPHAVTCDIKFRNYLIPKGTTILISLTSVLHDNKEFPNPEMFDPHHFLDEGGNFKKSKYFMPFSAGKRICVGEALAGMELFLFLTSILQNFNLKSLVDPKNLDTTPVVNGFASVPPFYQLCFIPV
Summary of the method: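 Luminescence, after 20 min with luciferin detection reagent, reflected CYP2C9 turnover during a 1 h NADPH-driven reaction at 37C. Enzyme-substrate mix contained 0.4% bovine serum albumin and was preincubated with compound 10 min at room temperature.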

Which results are given for NS(=O)(=O)c1ccc(NC2=CC(=O)c3ccccc3C2=O)cc1?
Potency [1]: inactive; Potency [2]: inactive

Which Potency [1] does the source give for CC(C(=O)O)c1ccc(-c2ccccc2)c(F)c1 (configuration not stated) here?
The Potency was “inactive”.

What about the Potency [2] of the same compound?
The Potency was “inactive”.

With COc1ccc2cc(-c3nc(-c4ccc(S(C)=O)cc4)[nH]c3-c3ccncc3)ccc2c1 (configuration not stated) as the compound, how does the Potency [1] read?
Its Potency is “inactive”.

And the Potency [3]?
Its Potency is 3.38 µM (active).

And the Potency [4]?
The Potency was 3.38 µM (active).
